Rce1 inhib: yeast Ras-converting enzyme inhibition | Q03530 | yeast membranes, quenched prenylated peptide cleavage fluorescence | calls only | 290,000 compounds, 0.27% hits | AID 2563;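 active = fall in fluorescence gain of 50% or more versus controls, with final raw signal at or below 3038400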;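 note: plate controls were neutral control wells for no effect and wells lacking membranes for full effect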
Target sequence (Q03530 whole entry, looked up): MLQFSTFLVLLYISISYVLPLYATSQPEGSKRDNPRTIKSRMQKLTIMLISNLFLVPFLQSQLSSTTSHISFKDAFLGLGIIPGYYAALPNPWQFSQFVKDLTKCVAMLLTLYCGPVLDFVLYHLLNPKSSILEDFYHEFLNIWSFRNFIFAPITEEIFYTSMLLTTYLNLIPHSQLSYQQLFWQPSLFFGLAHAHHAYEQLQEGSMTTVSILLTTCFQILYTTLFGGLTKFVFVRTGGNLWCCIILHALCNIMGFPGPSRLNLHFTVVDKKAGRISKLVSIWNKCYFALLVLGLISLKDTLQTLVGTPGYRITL
Efflux pump mplx: antifungal efflux pump inhibition, Nile Red retention. 330,000 compounds, 0.44% hits. inhibition, % at 10 µM. S. cerevisiae Candida pump triplex. AID 485275;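 active = plate passing quality check with inhibition over a set limit, or well fluorescence over plate mean plus 4 SD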;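 note: Nile Red retained in pooled yeast measured as flow cytometry median fluorescence; 0% = buffer negative control and 100% = Enniatin B positive control; higher means more Nile Red kept so more efflux inhibition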
HDAC3 inhib: blocks human histone deacetylase 3 | O15379 | recombinant HDAC3, fluorogenic peptide/trypsin coupled, fluorescence | inhibition, % at 8.3 µM | 320,000 compounds, 0.15% hits; in the data active = inhibition above about 26%, passing the limit was not always enough
Rtt109 Vps75: blocks Candida albicans Rtt109/Vps75 acetyltransferase activity. Q5AAJ8. purified Rtt109/Vps75, ThioGlo CoA-SH fluorescence, 4 h. inhibition, % at 34.9 µM. 330,000 compounds, 0.16% hits;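 active = inhibition of at least 50% in every replicate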
GRK2 aptamer HTS: blocks RNA aptamer binding to human GRK2; P25098; bead flow cytometry, FAM-aptamer displacement from GRK2; inhibition of aptamer binding, % at 10 µM; 330,000 compounds, 0.59% hits;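 active = inhibition of aptamer binding above 40%, roughly 3 SD of noise, on plates passing a quality check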;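 note: median bead fluorescence of bound FAM aptamer so fluorescent compounds give negative values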
ALR H2O2 inh: inhibitors of human sulfhydryl oxidase ALR; purified ALR, DTT oxidation, H2O2 HRP-luminol luminescence; inhibition, % (no concentration beside the values); 290,000 compounds, 3.8% hits;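 active = mean replicate inhibition above about 79%, with every replicate also reaching it, limit read from the data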
* marks the source's active call; other numbers are inactive results; i = inactive; ? = inconclusive; . = not tested or not shown; + = active, no number. Hits are enriched below; roughly 4.5% of the tested compounds scored in any of these assays.

SMILES | Rce1 inhib | Efflux pump mplx | HDAC3 inhib | Rtt109 Vps75 | GRK2 aptamer HTS | ALR H2O2 inh
CC(C)(C)c1cc(C(=O)N/N=C/c2ccc(O)cc2)n(-c2ccccc2)n1 | i | 0 | 1 | -5 | 0 | 94*
c1ccc(CN2C3=NCCN3c3ccccc32)cc1 | i | 0 | 4 | 0 | 1 | 96*
COc1ccc(N2CCN(C3CCCN(C(=O)c4cccc(C)n4)C3)CC2)cc1 (stereo not drawn) | i | 0 | 6 | 10 | 0 | 58
O=C(c1c[nH]c2ccccc12)N1CCOCC1 | i | 0 | 1 | -6 | 0 | 1
O=C(NCc1ccco1)c1cc2cc(Br)ccc2o1 | i | 0 | -3 | 2 | 4 | 98*
COc1cccc(N2CCN(CC(=O)NCc3ccccc3)CC2)c1 | i | 0 | -5 | 0 | 1 | 98*
Cc1ccccc1-c1nnn(CC(=O)N(C)CC(=O)Nc2ccccc2C(F)(F)F)n1 | i | 0 | 8 | -2 | 0 | -5
Cc1ccc(-n2c(=O)[nH]c3c(oc4ccccc43)c2=O)cc1 | i | 0 | -2 | -2 | 3 | 0
CC(C)(C)c1ccc(NC(=O)C2=CC=CN3CCS(=O)(=O)N=C23)cc1 | . | 0 | 5 | 5 | 1 | 2
Cc1ccc(S(=O)(=O)N(C)C)cc1NC(=O)C(C)OC(=O)c1ccc2c(=O)n3c(nc2c1)CCC3 (stereo not drawn) | . | . | . | -5 | . | .
CCOC(=O)C1(CCOC)CCN(C(=O)c2sccc2C)CC1 | + | 0 | . | 7 | 0 | .
O=C(Nc1ccccc1-c1nc2ccccc2[nH]1)c1ccc(S(=O)(=O)N2CCCCC2)cc1 | i | . | . | 22 | . | .
CC(C)CNC(=O)c1cc(=O)[nH]c2ccc(S(=O)(=O)Nc3ccc(F)cc3)cc12 | i | 0 | 3 | 1 | 2 | -5
C/C(=N/Nc1ccnc2cc(Cl)ccc12)c1ccc(N)cc1 | i | 0 | ? | -3 | 0 | 98*
CCOc1cc(/C=N\NC(=O)CC(=O)NCCc2ccccc2)ccc1O | . | 0 | 4 | 4 | 2 | 99*
Nc1nc(-c2c[nH]c3ccccc23)cs1 | i | 0 | 2 | 16 | 0 | 87*
CCOC(=O)C1=C(C)NC(C)=C(C(=O)OCC)C1C(=O)OCC(=O)NCCc1ccc(S(N)(=O)=O)cc1 | i | 0 | 0 | 53* | 0 | -11
CCC(=O)/C=C1/Sc2ccc(OC)cc2N1CC | i | 0 | 3 | 16 | 0 | 77*
COc1ccc(/C=C2\SC(=O)N(CCCC(=O)Nc3cc(Cl)ccc3C(=O)O)C2=O)cc1 | . | 0 | 12 | -6 | 0 | 10
CNc1ccccc1-n1ccc(-c2ccccc2)n1 | i | 0 | 4 | 5 | 0 | 94*
O=C(CCC1CCCN(C2C3CC4CC(C3)CC2C4)C1)NCc1ccc(F)c(F)c1 (stereo not drawn) | i | 0 | -3 | 8 | 0 | -3
O=[N+]([O-])c1cc(S(=O)(=O)O)cc([N+](=O)[O-])c1NN(c1ccccc1)c1ccccc1 | i | 0 | 3 | 4 | 7 | 99*
Cc1ccc2nc(-c3ccc(NC(=S)NC4CC(C)(C)NC(C)(C)C4)cc3)sc2c1 | i | 0 | -1 | 62* | 0 | 50
CN(C(=O)CC1C(=O)NCCN1Cc1cccc(C(F)(F)F)c1)C1CCOCC1 (stereo not drawn) | i | 0 | 2 | -8 | 3 | -16
COc1cccc(-c2cc3c(=O)n(-c4ccccc4)c(=S)[nH]c3s2)c1 | i | 0 | 6 | -3 | 0 | 1
COc1ccc(Cl)cc1NC(=O)CSc1sc2c(O)cc(=O)[nH]c2c1C#N | . | 0 | 6 | 4 | 2 | 99*
Cc1nn2c(=O)cc(CSCC(=O)Nc3ccccc3F)nc2s1 | i | 0 | -3 | -11 | 5 | -8
CCn1cc(C(=O)N2CC(C)CC(C)C2)c(=O)c2cc(S(=O)(=O)N(C)C)ccc21 (stereo not drawn) | i | 0 | -8 | 4 | 0 | -7
O=C(O)CCCC(=O)N1CCN(c2cccc(Cl)c2)CC1 | i | 0 | -4 | 3 | 1 | -6
CC(=O)c1c(C)nc(-c2ccccc2)nc1N | + | 0 | 3 | -2 | 0 | -1

Bioassay records from PubChem BioAssay.
